Hit rate of the full screen: of about 48,000 compounds, about 13,000 (27%) showed an effect of 50% or more. The list shows a part of the results.
tested on: Wolbachia pipientis; experiment: Anti-Wolbachia Cell-Based Screen; assay type: functional; set-up: scale not given: in the data most compounds retested in dose-response had high values; settings: 5 µM

Row | Compound | Percent Effect [%]
1 | CCn1cc(CN(C)C(=O)C(c2ccccc2C)N(C)C)cn1 (stereo unspecified) | 1.037
2 | COc1cccc(CNCc2ccc(NC(=O)NC(C)C)cc2)c1 | 98.55
3 | Cc1ncn(-c2cc(N3CCN(S(C)(=O)=O)CC3)ncn2)c1C | -0.4612
4 | CC(C)n1ccc2c(NC(=O)c3n[nH]c4c3CCC4)cccc21 | 99.33
5 | c1cnc(OCc2nnc3n2CCN(Cc2ccco2)C3)nc1 | -5.792
6 | Cc1cc(C)c(CN2CCCC23Cc2ccccc2CNC3=O)c(C)c1 (stereo unspecified) | 111.5
7 | O=C(Nc1cccc(OC(F)F)c1)C1CN(S(=O)(=O)C2CC2)C1 | 10.08
8 | C[C@@H]1CN(C2(C(=O)N3CCCCCC3)Cc3ccccc3C2)C[C@H](C)O1 | 10.21
9 | CC(C)c1nc(C2CCCN(C(=O)CS(=O)(=O)C(C)C)C2)no1 (stereo unspecified) | -11.89
10 | COC(=O)c1cccn1C1CCN(C(=O)c2cc(F)ccc2F)CC1 | 16.29
11 | CC(C)n1cc(S(=O)(=O)NCCc2nnc3ccccn23)cn1 | -12.48
12 | CN1CCCC1c1ccc(C(=O)N2CCc3ccccc3C2)s1 (stereo unspecified) | 10.54
13 | O=C(Cc1noc2ccccc12)N1CCCC1c1noc(C2CC2)n1 (stereo unspecified) | 8.423
14 | COc1coc(CN2CCCC3(CCC(=O)N(C4CC4)C3)C2)cc1=O (stereo unspecified) | 7.748
15 | C[C@]1(O)CN(Cc2ncc[nH]2)CC[C@@H]1Oc1cccc(F)c1 | 143.6
16 | Cc1oc(C)c(C(=O)NS(=O)(=O)c2ccc3c(c2)OCCCO3)c1C | 0.6682
17 | CN(CC(=O)N1CCCC(n2ccnc2)C1)c1cnccn1 (stereo unspecified) | -4.389
18 | CC(C)OCc1ccc(CNC(=O)NC2(CO)CCCC2)cc1 | 4.047
19 | CCN(CC)C(=O)Cn1nc(C(C)C)c2cnn(C(C)(C)C)c2c1=O | 8.022
20 | CN(C)S(=O)(=O)NC(=O)CC(c1ccccc1)C(F)(F)F (stereo unspecified) | -3.128
21 | COc1ccccc1C1CNC(=O)c2nc(-c3c(C)n[nH]c3C)[nH]c2C1 (stereo unspecified) | -21.26
22 | CC(=O)N1CCN(C(=O)CN2CCN(c3cccc(C)c3)CC2)CC1 | 4.87
23 | NC(=O)c1ccc(CN2CCCC(O)C2)cc1 (stereo unspecified) | 1.38
24 | CN(C)c1ccc(CC2COCCN(Cc3nccn3C)C2)nn1 (stereo unspecified) | 107.3

Row | Compound | Percent Effect [%]
25 | CN(C1CCN(c2ccccn2)CC1)S(=O)(=O)c1cccc(F)c1 | 13.53
26 | CC(NC(=O)NCC1(N2CCCCC2)CCCCC1)c1nncn1C (stereo unspecified) | 3.494
27 | Cc1nccn1-c1ccc(C(C)NCc2cccn2C)cc1 (stereo unspecified) | -7.942
28 | Cc1ccc(NC(=O)[C@@H]2C[C@H](C(=O)O)CN(Cc3sccc3C)C2)cn1 | 101.2
29 | COc1ccc(CN(C)CC(=O)NC2(C)CCS(=O)(=O)C2)cc1F (stereo unspecified) | -5.934
30 | Cc1ccc2c(C)c(C(=O)NCCc3csc(N)n3)oc2c1 | 32.42
31 | OCC1(O)CCN(c2ncccc2C(F)(F)F)CC1 | 1.862
32 | Cc1cc(CN(Cc2ccccc2)C(C)CN2CCOCC2)no1 (stereo unspecified) | -1.705
33 | CC(C)Oc1ncccc1CNC(=O)NC1CCOc2ccccc21 (stereo unspecified) | 99.58
34 | Cc1[nH]c2c(C)ccc(C)c2c1CC(=O)NCc1csc(N(C)C)n1 | -37.05
35 | CC(C)NC(=O)CC1COC2(CCN(Cc3cccnc3)CC2)C1.O=C(O)C(F)(F)F.O=C(O)C(F)(F)F (stereo unspecified) | 94.4
36 | O=C(c1ccsc1)N1CCC(c2nnc(C3CC3)o2)CC1 | 116.7
37 | O=C1CCC(C(=O)NCc2nn(-c3ccccc3)c3c2CCC3)CN1 (stereo unspecified) | 1.199
38 | CS(=O)(=O)CCC(=O)N(CCc1cccc(F)c1)C1CC1 | 102.1
39 | c1ccc(-n2ccnc2)c(CNCC2CNc3ccnn3C2)c1 (stereo unspecified) | -6.615
40 | COC(CNC(=O)c1ccc[nH]1)c1cccc(Cl)c1 (stereo unspecified) | -25.79
41 | CCN(C)c1ncnc2c1CCN(C(=O)c1ccno1)CC2 | -25.29
42 | Cc1nc(N(C)C)nc(NCCc2c[nH]cn2)c1C | 92.29
43 | O=C1CN(C(=O)c2cc(-c3ccco3)nc3c(Cl)cccc23)CCN1 | -11.35
44 | CC(C(=O)NCCc1ccc2c(c1)OCCO2)n1cncn1 (stereo unspecified) | 104.6
45 | CC1=CC(C)(C)N(CN2C(=O)c3ccccc3C2=O)c2ccccc21 | -12.76
46 | CC[C@@H]1N(Cc2ccc(C)s2)CCC[C@]12CCC(=O)N2C.O=C(O)C(F)(F)F | 100.7
47 | CCCn1nccc1S(=O)(=O)N1CCC2(CCCN(C(C)C)C2=O)C1 (stereo unspecified) | 7.399
48 | COC(=O)[C@H](C)NC(=O)Cc1c(C)nc2cc(=O)[nH]n2c1C | -6.844

Row | Compound | Percent Effect [%]
49 | Cc1nsc(NC(=O)N2CCCCC2CCCO)n1 (stereo unspecified) | 3.459
50 | CCCc1nnsc1C(=O)N1CCN(CC(O)c2ccco2)CC1.Cl (stereo unspecified) | -2.42
51 | Cc1nnc(NCCc2coc(-c3ccc(F)cc3)n2)c(C#N)c1C | 5.844
52 | Cc1nn(CCO)c(C)c1CNC1CCC(C)(C)c2ccccc21 (stereo unspecified) | -8.145
53 | CN1CCC(c2cccc(Cc3ccccc3)n2)CC1 | 111.8
54 | CCC(=O)N1CCC2(C=C(C(=O)N3CCCC3)c3ccccc32)CC1 | 109
55 | Cc1noc(C)c1CNC(=O)N1Cc2ccccc2N(C)CC1C (stereo unspecified) | 7.877
56 | Cc1nccc(-c2cccc(NCc3nc(C(C)C)no3)c2)n1 | 4.778
57 | O=C(Cc1ccccc1Cl)N1CCCC(n2cncn2)C1 (stereo unspecified) | -8.361
58 | COc1ccc(CN(C)[C@@H]2COC[C@H]2c2ccc(F)cc2)cc1.O=C(O)CC(O)(CC(=O)O)C(=O)O | 117.4
59 | CN(CCc1ccccn1)C(=O)Nc1cccnc1N1CCCC1 | -10.3
60 | Cc1nnc([C@@H]2CCO[C@@H]3CCN(C(=O)Cc4ccccn4)C[C@@H]32)o1 | -1.99
61 | COc1ccc(C(=O)NS(=O)(=O)c2cccc(C#N)c2)cc1 | 98.14
62 | CCn1nc(C)c(CCn2ccnc2-c2cc3n(n2)CCCNC3)c1C | -7.012
63 | Cc1sc(-c2ccco2)nc1C(=O)N(CC(N)=O)C1CCCC1 | -7.156
64 | CCOc1ncccc1NC(=O)NC1CCN(C(C)=O)CC1 | 106.2
65 | CC(C)[C@H]1CN(c2ccnc(N)n2)C[C@@H]1NC(=O)C1(C#N)CCOCC1 | 89.33
66 | CC(C)Sc1ncccc1C(=O)NCc1ccc(CS(C)(=O)=O)cc1 | 3.251
67 | O=C(c1csc(-c2ncccn2)n1)N1CCN(C2CCCC2)CC1 | -8.107
68 | COC(=O)CC(NC(=O)CCCn1cccn1)c1ccc(Cl)cc1 (stereo unspecified) | -43.24
69 | Cc1cc(CN(C)C(=O)c2ccnc(N(C)C)c2)no1 | -7.552
70 | COc1ccc(S(=O)(=O)N2CCOC(Cn3ccnc3)C2)cc1.Cc1ccc(S(=O)(=O)O)cc1 (stereo unspecified) | 106.9
71 | CC(CC(=O)N1CCCS1(=O)=O)c1ccccc1C(F)(F)F (stereo unspecified) | -9.75
72 | CN(Cc1ccc(Cl)s1)C(=O)Nc1ccc(N(C)C)nc1 | 10.16

Row | Compound | Percent Effect [%]
73 | CN(CC1CCCCC1)C(=O)c1cn(C)nc1-c1cccnc1 | 20.64
74 | O=C(Cc1ccc(Br)cc1)N1CC(S(=O)(=O)C2CCCCC2)C1 | -12.58
75 | CCc1ncnc2c1CCN(S(=O)(=O)c1ccccc1)CC2 | 113.2
76 | Cc1ncsc1CCC(=O)NC1CCN(c2ccc(Cl)nn2)CC1 | -3.367
77 | CN(c1ccc(-c2nc(C3CC3)no2)cn1)C1CCOCC1 | 5.539
78 | NC(=O)[C@H]1CCCN(c2nccc(-c3c[nH]nc3-c3cccnc3)n2)C1 | 113.5
79 | COCc1nccc(C2CCCN(Cc3cccc(F)c3)C2)n1 (stereo unspecified) | -13.68
80 | CCC1=N[C@@]2(CC[C@@H]3CN(Cc4ccccc4F)C[C@@H]32)C(=O)N1CC.O=C(O)C(F)(F)F | -10.67
81 | Oc1ccc([C@H]2Oc3cc(O)cc(O)c3C[C@@H]2O)cc1 | 2.317
82 | NS(=O)(=O)c1ccc(CC(=O)N2CCCC(n3cccn3)C2)cc1 (stereo unspecified) | -6.435
83 | CCc1csc(CNc2nc3c(s2)c(C)nn3C)n1 | -26.31
84 | CCc1c(C(=O)N2CCOC(C)(C)C2)cnn1-c1ccccn1 | 19.62
85 | Cc1ncc(-c2ccnc(SCCN)n2)c(-c2ccco2)n1 | 79.73
86 | CN(C)C(=O)N1CCC2(CCCN(CCOc3ccccc3)C2)C1.O=C(O)C(F)(F)F (stereo unspecified) | 102.1
87 | COc1ccc(CCc2nnc(NC(=O)C3CC34CCC4)s2)cc1OC (stereo unspecified) | 134.8
88 | Cc1nn(C)c(Cl)c1C1CCCN1C(=O)c1ccc(N(C)C)nn1 (stereo unspecified) | -10.16
89 | Clc1ccc(OCCCN2CCOC(Cn3cncn3)C2)cc1 (stereo unspecified) | 88.34
90 | Cn1nnc(C2(NC(=O)c3ccccc3)CCCC2)n1 | -16.42
91 | N#CC1CCCN(c2nc(-c3ccccc3)nc3c2CCNCC3)C1 (stereo unspecified) | 6.584
92 | NC(=O)CCn1ccc(NC(=O)c2ccc(Br)o2)n1 | -16.68
93 | Cc1c(CN2CCOCC2)c(O)n(CCO)c(=O)c1C#N | 129.2
94 | CCOc1cc(C)nc(N2CCN(C(C)c3nc(C)no3)CC2)n1 (stereo unspecified) | -8.841
95 | O=C(COc1cccnc1)N1CCOC(C(F)(F)F)C1 (stereo unspecified) | -4.014
96 | c1cc(-c2c[nH]c([C@@H]3COCCN3Cc3csnn3)n2)ccn1 | 7.154

Reference: ChEMBL document CHEMBL3988442, “University of Dundee, Small-Polar-MMV Screening Library” (2021)
